# Screens from PubChem BioAssay.
# An excerpt weighted towards active compounds, which were near 1.5% of everything screened.
# MLLE-PAM2 inh = blocks PAM2 peptide binding to the PABP1 MLLE domain; P11940; GST-MLLE / FITC-PAM2 fluorescence polarization; inhibition, % at 20 µM; hit rate 0.36% among 360,000; in the data active means inhibition above about 35%, passing the limit was not always enough;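 further: plate controls were DMSO wells with GST-MLLE for no effect and wells lacking GST-MLLE protein for full effect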
# eIF4H inh = inhibitors of RNA binding by human eIF4H; eIF4H fluorescence polarization binding assay; Q15056; hit rate 0.94% among 290,000; AID 2012; inhibition, % at 35 µM;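 further: calls also rest on retests at 20 µM and on dose response follow-up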
# eIF4E 4G PPI = blocks eIF4E binding to eIF4G | hit rate 0.37% among 220,000 | inhibition, % at 21.7 µM | TR-FRET eIF4E-eIF4GI(517-606) binding, 2 h | AID 782;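 active means inhibition above about 30%, limit read from the data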;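 further: 0% = full FRET control wells and 100% = background wells lacking eIF4GI fragment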
# PABP polyA inh = blocks human PABP binding to poly(A) RNA; P11940; fluorescence polarization; calls only at 35 µM; hit rate 1% among 290,000;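 further: calls also rest on retests at 20 µM and on dose response follow-up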
# An asterisk follows results filed as active; i = inactive; ? = inconclusive; · = not tested or not shown; + = active, no number. Unless noted, how the calls were made is not given here.
SMILES,MLLE-PAM2 inh,eIF4H inh,eIF4E 4G PPI,PABP polyA inh
Cc1ccc2c(c1)N(C)/C(=C/c1cccc[n+]1CCO)S2,-133.1,-1.7,·,+
C=C(C)CN1C(=O)c2ccccc2C1=O,-2.9,56.6,-7.7,+
O=C(Nc1cccc(-c2nc3cccnc3s2)c1)C1c2ccccc2Oc2ccccc21,-46.3,16.4,33.6*,i
c1ccc(-c2nnc(-c3ccco3)o2)cc1,6.9,-6.0,-2.8,i
Cc1ccc(-c2nnc(OCC3CCCO3)c3ccccc23)cc1 (configuration not stated),-2.4,-10.6,1.3,i
COc1ccc(OCCC(=O)OCC(=O)NCc2ccco2)cc1,-6.5,32.4,-0.5,i
COc1ccc(NC(=O)C2CCCCN2CC(=O)OCc2ccccc2)cc1OC (configuration not stated),-6.3,-3.2,-14.6,i
COc1ccc(NC(=O)c2ccc3nc(C)c(N(C)C(=O)CCc4ccccc4)n3c2)cc1OC,17.6,·,·,·
C/C=C1\NC(=O)[C@H](C)NC(=O)[C@@H](NC(=O)[C@@H](Cc2ccc(O)cc2)NC(=O)[C@@H](NC(=O)/C(C)=C/C)C(C)C)[C@@H](C)OC(=O)[C@H](CCCCc2ccc(O)cc2)NC(=O)[C@@H](CCC(=O)OC)NC1=O,18.0,·,·,·
O=C(O)c1ccc2c(c1)C(=O)/C(=C/c1ccccc1)C2=O,39.9*,83.2,9.4,i
N=c1c(C(=O)NC2CCCC2)cc2c(=O)n3ccccc3nc2n1C1CCCC1,-6.4,-2.4,·,i
COc1cc(C(=S)N2CCN(c3ccccc3Cl)CC2)cc(O)c1O,42.4*,31.8,27.6,i
Nc1ccc2c(c1Cl)C(=O)c1ccc(N)c(Cl)c1C2=O,28.4,109.2*,18.8,+
O=C(NCCCN1CCCCC1)C1CCN(c2ncnc3c2nc2n3CCCCC2)CC1,11.5,-2.5,·,i
CN(C)S(=O)(=O)c1ccc(NC(=O)N2CCN(c3ccccc3Cl)CC2)cc1,0.5,3.7,-4.6,i
Cc1ccc(-c2nc(N)sc2CC(=O)OCC(=O)NCCC(C)C)cc1,-0.2,118.9*,-8.9,i
Cc1cccc(N2CCN(C(=O)NC3CCCCC3)CC2C)c1 (configuration not stated),-18.1,-5.9,·,i
Cc1ccc(C2/C(=C(/O)c3ccccc3)C(=O)C(=O)N2CCN2CCOCC2)o1 (configuration not stated),4.2,11.2,-0.4,i
Oc1ccc(C(=S)N2CCCC2)cc1,35.6,1.4,·,i
Cc1ccc2c(c1)c(=O)c1c3n2CCN(C(=O)CCl)C3CC1 (configuration not stated),8.0,?,1.4,+
O/N=C1/CCc2cccc3cccc1c23,18.8,61.8*,1.2,+
CC(C)OCCCNc1ncnc2c1nc1n2CCCC1,3.5,93.5*,·,+
Oc1ccccc1C=Nc1ccccc1-c1nc2ccccc2[nH]1,-8.7,5.7*,4.9,+
O=C(CSc1ncnc2nc[nH]c12)Nc1nnc(SCc2ccc(Cl)c(Cl)c2)s1,4.4,39.5,7.0,i
CC(=O)NC(C)(c1ccccc1)c1nc(-c2cnc3ccccc3c2)cs1 (configuration not stated),6.9,·,·,·
SMILES,MLLE-PAM2 inh,eIF4H inh,eIF4E 4G PPI,PABP polyA inh
CC1=C(C#N)C(=O)NC(=O)/C1=C\c1ccc(-c2ccc(C)cc2[N+](=O)[O-])o1,16.5,?,32.6*,i
CC1CC(C)(C)OC(C[N+]2(C)CCCCC2)O1 (configuration not stated),-132.3,0.6*,-0.6,+
Cc1ccc(CN(CC(=O)NC2CCCC2)C(=O)CSc2nnc(COc3ccccc3)o2)cc1,41.5*,4.0,3.9,i
CC(C)NC(=O)c1ccc2c(=O)n(Cc3ccco3)c(=S)[nH]c2c1,-69.1,8.1,8.2,i
Cc1ccc(S(=O)(=O)CCSc2cccc(C(=O)Nc3ccccc3C(=O)O)c2)cc1,35.7*,1.2,-3.0,i
O=C1CCCC2=C1C(c1ccco1)Nc1ccc3ccccc3c12 (configuration not stated),-3.7,80.5*,20.6,+
CCc1ccc(-c2n[nH]nc2C2=CC(=O)C[C@H](c3ccc(F)cc3)C2)cc1,5.5,·,·,·
COc1cccc(C2c3[nH]c4ccccc4c3CCN2C(=O)Cn2cncn2)c1OC (configuration not stated),1.1,-6.7,-0.7,i
Cc1ccc(COC(=O)Cc2coc3cc(O)ccc23)cc1,-0.8,1.4,·,i
COc1ccc(-c2c[n+]3c(n2-c2ccc(C)cc2)CCCCC3)cc1,12.0,3.4,-4.6,i
Cc1ccc(NC(=O)c2cc3ccccc3oc2=O)cc1S(=O)(=O)N(C)C,4.5,0.1,0.4,+
c1cncc(-c2nnc(SCc3nc4ccccc4[nH]3)o2)c1,-23.2,-0.8,1.2,i
Cc1ccc2c(c1)c1c3n2CCN(C(=O)CN2CCN(C)CC2)C3CCC1 (configuration not stated),-1.9,17.3,-1.4,i
CCN(CC)S(=O)(=O)c1ccc(Cl)c(NC(=O)c2cc(Cl)cc(Cl)c2)c1,7.5,-3.8,0.9,i
CC1(C)OC(=O)C2=C(C[C@@H](CCOCc3ccccc3)O[C@H]2c2ccc(F)cc2)O1,1.6,·,·,·
N#C/C(=C\c1ccc(C(=O)O)cc1)c1ccccn1,-3.8,64.2*,0.2,+
Fc1ccc(F)c(C2=NNC(=NCC3CCCO3)SC2)c1 (configuration not stated),64.2*,-12.9,0.3,i
